# Source: PubChem
# Gal4-VP16 FLuc = counter-screen for ROR gamma inhibitors: Gal4-VP16 reporter; Drosophila S2 Gal4-VP16 UAS-luciferase, luminescence, 20 h; Potency, µM (top dose mostly 53.6 µM), inactives show at the top dose activity, negative = inhibition, most hits filed as inhibitors; 310,000 compounds, 3.5% hits; AID 2546;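 note: Gal4-VP16 expression switched on by copper sulfate through the metallothionein promoter; nearly all actives have a fitted effect of over 50% in size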
# KinaseGlo FLuc = blocks Kinase-Glo luciferase, a counter-screen artifact. Kinase-Glo luciferase, ATP luminescence, 8 min. Potency, µM (top dose mostly 38.3 µM), for inactives: at the top dose activity change, negative = inhibition, hits mostly inhibitors. 200,000 compounds, 0.28% hits; note: nearly all actives have a fitted effect of over 60% in size
#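 Recombinant Kinase-Glo luciferase, 10 uM ATP (linear range), luciferin; imidazole pH 7.2 / KCl / MgCl2 / Tween / BSA buffer; 8 min RT; luminescence.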
# RORgamma inh = inhibitors of mouse ROR gamma transcriptional activity; P51450; Drosophila S2 Gal4-RORgamma UAS-luciferase reporter, 20 h; Potency, µM (titrated, usually from 53.6 µM), without a hit: top-dose activity change, negative = inhibition, actives largely listed as inhibitors; 310,000 compounds, 5.4% hits; AID 2551; note: nearly all actives have a fitted effect of over 60% in size
# Target sequence (P51450 whole entry, looked up, the tested form may be a part): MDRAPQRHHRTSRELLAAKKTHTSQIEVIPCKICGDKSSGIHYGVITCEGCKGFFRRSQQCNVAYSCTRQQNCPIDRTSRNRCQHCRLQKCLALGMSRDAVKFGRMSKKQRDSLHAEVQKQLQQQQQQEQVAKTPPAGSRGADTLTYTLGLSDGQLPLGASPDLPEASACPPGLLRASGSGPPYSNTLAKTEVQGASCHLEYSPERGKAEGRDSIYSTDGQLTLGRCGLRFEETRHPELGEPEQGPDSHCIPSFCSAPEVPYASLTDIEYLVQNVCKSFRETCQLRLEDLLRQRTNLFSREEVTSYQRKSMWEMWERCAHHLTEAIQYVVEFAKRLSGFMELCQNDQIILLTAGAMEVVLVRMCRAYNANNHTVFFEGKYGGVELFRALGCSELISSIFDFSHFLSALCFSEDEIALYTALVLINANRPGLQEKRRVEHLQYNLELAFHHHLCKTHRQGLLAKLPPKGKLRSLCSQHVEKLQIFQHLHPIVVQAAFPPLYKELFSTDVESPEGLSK
#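 Luciferase reporter read in Schneider cells carrying Gal4-RORγ (mouse) and UAS-Photinus luciferase; cells given compound 1 h before 700 uM copper sulfate induction, then incubated 20 h at ambient temperature.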
# The depositor's hits bear a star; ? = inconclusive; . = no result given; ! = a repeat was not active; [ ] = dose if it differs, or a comment. Compounds with a hit are over-represented: about 6.4% of the library has one in this group of screens. Calls come from the whole dose curve; as a rule, active = well fitted curve in the direction sought with a large enough effect; inconclusive = small, poorly fitted or top-dose-only effect, or another doubt; inactive = no such curve, though single readings can be large; an effect the other way counts as inactive or inconclusive. % is set by controls: 0 for no effect and ±100 for the full control effect; potency is the fitted concentration of half-maximal effect.
SMILES,Gal4-VP16 FLuc,KinaseGlo FLuc,RORgamma inh
CC(C)C(NC(=O)c1ccc(Cl)cc1)C(=O)NC1=NCCS1 (centres undefined),5%,1%,?
O=C(N/N=C/c1cc([N+](=O)[O-])ccc1O)c1cccc(NC(=O)c2cccc(Cl)c2)c1,?,.,4.5µM*
Cc1cccc(C(=O)NC2CCN(S(=O)(=O)c3ccc(F)cc3)CC2)c1,2%,.,?
O=C(O)c1ccccc1SC1CC(=O)N(c2ccc3c(c2)OCO3)C1=O (centres undefined),?,5%,3.2µM*
COc1ccc(C)cc1NC(=O)CCNC(=O)Cn1ccc2ccccc2c1=O,-2%,.,19%
O=C(NNc1ncc(C(F)(F)F)cc1Cl)c1c(Cl)cccc1Cl,2.8µM*,3%,0.89µM*
COc1ccccc1C1c2c(C)nn(-c3ccccc3)c2NC(=O)C1NC(=O)c1ccccc1 (centres undefined),-8%,-26%,?
O=C(Cn1cc(C(F)(F)F)ccc1=O)NCc1ccc(F)cc1,12%,.,-7%
COc1ccc(S(=O)(=O)N2CCOCC2)cc1NC(=O)Cn1nnc2ccccc2c1=O,-12%,3%,5%
COc1ccc(/C=C/C(O)=C(\C#N)c2nnc(N3CCOCC3)n2-c2ccccc2)cc1OC,-3%,3%,?
CC(C)(C)n1nnnc1SCC(=O)Nc1nn(-c2ccccc2)nc1C(N)=O,-3%,-1%,8%
Cc1c(C(=O)Nc2cccc([N+](=O)[O-])c2)csc1-c1ccccc1,-1%,-16%,?
C=C(C)Cn1c(SCC(=O)O)nnc1-c1ccccc1,0%,19%,-18%
CC(C)NC(=O)CC1C(=O)N(Cc2ccccc2)C(C)c2nc3ccccc3n21 (centres undefined),-2%,2%,31%
c1cc(CN2CCCNCCNCCCNCC2)ccc1CN1CCCNCCNCCCNCC1,-18%,.,-26%
CCOc1ccc(-c2csc(NC(=O)CSC3=NC(=O)CN3C(C)=O)n2)c2ccccc12,7.9µM*,7%,11µM*
CCOC(=O)c1c(N2C(=O)C3C4C=CC(O4)C3C2=O)sc2c1CCCC2 (centres undefined),18µM*,-3%,?
CCOc1ccccc1NC(=O)N1CCCN(c2ncccc2C#N)CC1,6%,.,-13%
COc1ccc(C(=O)COC(=O)CCCC(=O)NC2CCCCC2)cc1,-10%,.,-45%
Cc1ccc(OC(C)C(=O)N/N=C/c2ccccn2)cc1 (centres undefined),1%,3%,?
CC(C)C(=O)Nc1nc2cc3c(cc2s1)OCO3,?,1%,58%
CC1CN(CCCCOc2ccc(F)cc2)CC(C)O1 (centres undefined),0%,-1%,19%
O=C(N/N=C/c1cccs1)c1cccc(S(=O)(=O)Nc2ccc(Cl)cc2)c1,5.6µM*,-1%,4µM*
O=C(CCN1C(=O)/C(=C\c2ccccc2)SC1=S)NNC(=O)c1ccccc1O,7%,.,41%
CN1CCN(NC(=O)COc2cccc(C(F)(F)F)c2)CC1,-2%,-2%,-2%
SMILES,Gal4-VP16 FLuc,KinaseGlo FLuc,RORgamma inh
CCc1cc2c(=O)c(-c3nc4ccccc4n3C)c(COCC(=O)O)oc2cc1OC(=O)C(C)(C)C,-24%,-2%,4.5µM*
COc1cccc(N2CCN(Cc3nc(N)nc(Nc4ccccc4)n3)CC2)c1,24%,-2%,-14%
COc1cccc(/C=N/Nc2ccnc(=O)[nH]2)c1O,8.9µM*,.,4µM*
O=[N+]([O-])c1ccc(Oc2cccc3cccnc23)c([N+](=O)[O-])c1,?,3%,8.9µM*
Cc1nc(SCC(=O)NCC2CCCO2)c2c3c(sc2n1)CCCC3 (centres undefined),13µM*,.,3.5µM*
CC1=CC(=O)c2ccccc2C1=O,7.9µM*,-6%,11µM*!
S=C(Nc1ccc(Cl)cc1)N1CCN(Cc2ccccc2)CC1,-28%,-1%,11µM*
CC(C)Cc1cc(C(C)(C)C)ccc1OC(=S)N(C)C,1%,.,13µM*
CCN(CC(=O)Nc1ccc(Cl)c(S(=O)(=O)N(C)C)c1)CC(=O)NC(C)C,6%,1%,5%
COC(=O)c1ccc(NC(=S)NCC2CC2)cc1,?,-4%,11µM*
O=C(Nc1nccs1)c1ccc(-c2ccc(F)cc2)o1,?,-5%,?
CCN1CCN(C(c2cccs2)C(C)NC(=O)c2c(F)cccc2F)CC1 (centres undefined),-3%,1%,27%
CC1=C(C(=O)OCc2ccccc2)C(C2CCCCC2)NC(=O)N1CCCCCC(=O)O (centres undefined),?,-4%,41%
O=S(=O)(NCc1ccc(F)cc1)c1ccc(-n2cccn2)cc1,1%,.,13%
CCOc1cc(CN2CCN(c3ncccn3)CC2)ccc1OC,-2%,.,-5%
CCc1cccc(C)c1NC(=S)NCCc1c(C)[nH]c2ccc(C)cc12,5.6µM*,13%,2.2µM*
CC(C)n1c(O)c(N=NC(=O)CNC(=O)CCc2ccccc2)c2ccccc21,-2%,.,1%
Cc1nc(N2CCOCC2)c2nc(-c3ccccc3)n(CCCN3CCOCC3)c2n1,-1%,-1%,-17%
COc1cccc(CNn2cnnc2)c1OCc1ccc(F)cc1,-3%,0%,-2%
COc1ccccc1NC(=S)NC(=O)c1c(-c2ccccc2Cl)noc1C,16µM*,-1%,2.5µM*
O=C(CCc1ccccc1)NNC(=O)Cc1ccccc1,-1%,0%,3%
COC(=O)c1ccc(/C=C/C(=O)O)cc1,-24%,.,-27%
Cc1cc(C)cc(NC(=S)N2CCN(c3ncccn3)CC2)c1,?,.,14µM*
Cc1ccc2nsnc2c1S(=O)(=O)Nc1cccc2nsnc12,-1%,-6%,?
CCn1c(=O)c(C(=O)NCc2ccccc2OC)c(O)c2ccccc21,?,.,-30%
SMILES,Gal4-VP16 FLuc,KinaseGlo FLuc,RORgamma inh
Cc1cccc(-n2ccnc2SCC(=O)Nc2nccs2)c1,1%,.,-37%
CCc1nnc(NC(=O)CCC(=O)Nc2ccc(OC)cc2OC)s1,-13%,.,-2%
CN(C)c1cc2c(c(N(C)C)c1)C(=O)c1ccccc1C2=O,?,11µM*,-41%
O=C(Cc1ccc(Cl)cc1)Oc1cccc2cccnc12,4µM*,4%,1.4µM*
O=[N+]([O-])c1cc(Cl)cc2c1nc(NCCO)c1ccccc12,3%,-3%[7.66 µM],3%
NS(=O)(=O)c1ccc(NC(=O)COc2ccc(S(=O)(=O)N3CCCC3)cc2)cc1,2%,.,-10%
O=C1CCC(C(=O)N2CCN(c3ccccc3)CC2)CN1CC1CCCCC1 (centres undefined),1%,.,-1%
C#CCn1cc(C=C2C(=O)c3ccccc3C2=O)c2ccccc21,-3%,-3%,?
COc1cccc(-c2nnc3sc(C4CCCCC4)nn23)c1,-11%,3%,10%
CCC(=O)c1cn(CC(=O)Nc2ccc(OC)cc2)c2ccccc12,1%,.,7%
